# hgDAF-12 ag: activates the H. glycines DAF-12 receptor ligand-binding domain | hit rate 1.8% among 370,000 | HEK293 GAL4-hgDAF12 UAS-luciferase reporter, agonist luminescence; normalized to butyrate control | activation, % at 6.8 µM | AID 687014;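 active = activation above a cutoff set at the mean of all screened compounds plus 3 SD, cut at about 10% in these data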;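 note: 0% = DMSO wells and 100% = sodium butyrate wells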
# DAX1 inh-1: inhibits human nuclear receptor DAX1. inhibition, % at 6.75 µM. HEK293 Gal4-DAX1 luciferase reporter, luminescence. hit rate 0.99% among 340,000. AID 504766. P51843;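 active = inhibition above the mean over all tested compounds plus 3 SD, cut at about 4.2% in these data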;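 note: 0% = DAX1-transfected cells with DMSO and 100% = empty-vector control cells with DMSO; inhibition shows as a rise in luminescence from relieved DAX1 repression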
# Target sequence (P51843 207-470 limits assumed): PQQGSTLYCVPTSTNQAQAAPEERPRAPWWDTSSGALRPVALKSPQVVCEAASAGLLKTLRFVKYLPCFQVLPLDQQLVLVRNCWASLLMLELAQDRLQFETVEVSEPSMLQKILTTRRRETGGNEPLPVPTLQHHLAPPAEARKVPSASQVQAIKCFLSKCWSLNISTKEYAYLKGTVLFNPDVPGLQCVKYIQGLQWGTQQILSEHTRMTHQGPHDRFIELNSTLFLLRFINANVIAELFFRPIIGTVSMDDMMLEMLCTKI
# DAX1 inh-2: inhibitors of DAX1 repression of SF-1 activated StAR promoter. AID 652010. inhibition, % at 6.8 µM. hit rate 1.1% among 370,000. HEK293T StAR-luciferase reporter, SF-1/DAX-1 repression relief;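 active = inhibition above the mean over all tested compounds plus 3 SD, cut at about 3.6% in these data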;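 note: 0% = DAX-1 cells with DMSO and 100% = cells lacking DAX-1 with DMSO; higher inhibition means more luminescence from relief of DAX-1 repression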
# ssDAF-12 act: activates DAF-12 receptor from parasite S. stercoralis. activation, % at 6.8 µM. AID 652126. HEK293 ssDAF-12/GRIP1 lit1-tk-luc reporter, luminescence; % of 3 µM dafachronic acid response. hit rate 1% among 370,000;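 active = activation above the mean over all tested compounds plus 3 SD, cut at about 0.9% in these data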;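 note: 0% = DMSO-only wells and 100% = 3 µM delta7-dafachronic acid wells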
# SMARCA2 act: SMARCA2 function activation, primary screen; MG213 cells, MMTV-luciferase reporter, dexamethasone, overnight; activation, % at 9.1 µM; hit rate 1% among 370,000; in the data active = activation above about 7.8%;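 note: 0% = vehicle wells and 100% = reference activator wells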
# hcDAF-12 act: H. contortus DAF-12 activation, primary screen; activation, % at 6.8 µM; AID 652067; HEK293 hcDAF-12 lit1-tk-luc reporter, luminescence; 0% DMSO, 100% Δ7-dafachronic acid; hit rate 1.4% among 370,000;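 active = activation above the mean of all tested compounds plus 3 SD, cut at about 5.5% in these data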;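 note: 100% = response to 3 µM Δ7-dafachronic acid high control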
# The depositor's hits bear a star; . = no result given. This is a sample that favours compounds with a hit; in the whole collection about 4.8% have one here.
SMILES,hgDAF-12 ag,DAX1 inh-1,DAX1 inh-2,ssDAF-12 act,SMARCA2 act,hcDAF-12 act
O=C(O)C(O)(c1ccccc1)C(O)c1ccccc1 (stereo not drawn),-1,0,0,0,-2,-1
COc1ccc(-c2cc(-c3ccc(OC)cc3)nc(-c3ccc4c(c3)NC(=O)CO4)c2)cc1,2,2,0,0,-4,1
O=C(Cc1ccccc1)NNc1ccc2ccccc2c1,1,3,2,0,0,5.9*
O=C(NNC1=C(C(=O)C(F)(F)F)CCC1)c1ccccc1O,6,4,1,1.0*,-1,5.6*
Oc1ccccc1C1=Nc2nc3ccccc3n2C(c2ccccc2)C1 (stereo not drawn),13*,1,2,1,6,4
CCN(CCNC(=O)[C@H]1C=C(OC)C(=O)C[C@H](c2ccccc2)[C@H]1C)C(C)=O,-3,.,0,-1,0,-2
CC(=O)N1CCN(c2ccc(Oc3ncnc4sccc34)cc2)CC1,-1,0,-1,-1,2,-3
O=C(CC1CC2CCC1C2)N1CCN(S(=O)(=O)c2ccccc2C(F)(F)F)CC1 (stereo not drawn),1,1,0,-1,-1,-2
COc1cc2c(cc1OC)C1CCN3C(=O)CCC3N1CC2 (stereo not drawn),2,0,-1,-1,7,-2
CC(CCc1ccccc1)NC(=O)CCNC(=O)c1ccccc1Cl (stereo not drawn),-3,1,0,-1,-5,0
Cc1ccc(S(=O)(=O)n2c(N)nc3ccccc32)cc1,0,0,0,-1,-3,-2
Cc1csc(Nc2ccc(Cl)cc2)n1,9,1,1,0,0,-2
Cc1cc(Cl)ccc1OCCCC(=O)NO,12*,0,-1,-1,-3,-2
CNCC(O)Cn1c2c(c3ccccc31)CCCC2 (stereo not drawn),0,1,0,6.8*,0,-2
Cc1ccc(-c2cc(-c3nnc(SCC(=O)N4CCOCC4)n3N)[nH]n2)cc1,-1,.,-1,-1,-1,-2
O=C(Nc1nnc(-c2cccnc2)s1)c1cccs1,6,-1,0,-2,-2,1
COc1ccccc1NC(=S)N1CC(C)OC(C)C1 (stereo not drawn),-2,4.6*,0,-2,2,-1
CC(C)CC1NC(=O)c2cccnc2-n2c1nc1cc(F)ccc1c2=O (stereo not drawn),-2,-1,-1,0,1,2
O=c1c2ccccc2oc2ccc(Oc3ccccc3)cc12,9,5.1*,2,0,6,3
COc1ccc(C2C(C(=O)NCc3ccccn3)c3ccccc3C(=O)N2C)cc1OC (stereo not drawn),-1,1,0,-1,-3,-1
CN(C)c1ccc(C(=O)/C=C/c2ccc(Br)cc2)cc1,4,4,1,-2,5,3
CN(C)S(=O)(=O)c1cc(NC(=O)CN2CCc3ccccc32)ccc1Cl,6,-1,0,1.0*,-2,5
COc1ccc(-c2nc3c4ccccc4ccn3c2Cc2ccsc2)cc1OC,10,.,0,1,4,6.4*
Cc1ccc(S(=O)(=O)N(C)CC(=O)N2CCCCCCC2)cc1,0,-2,-1,-1,2,0
C[C@H]1CN([C@@H](C)CO)C(=O)CCCn2nncc2CO[C@H]1CN(C)C(=O)Nc1ccc2c(c1)OCO2,-4,0,0,-1,0,-1
SMILES,hgDAF-12 ag,DAX1 inh-1,DAX1 inh-2,ssDAF-12 act,SMARCA2 act,hcDAF-12 act
COc1ccc(OC)c(NC(=O)COC(=O)c2n[nH]c3ccccc23)c1,0,-1,0,-1,0,0
Cc1cc(C)cc(NC(=O)O[C@@H]2CC[C@@]34CCCN3C(=O)CCC[C@H]4C2)c1,-4,.,.,-2,.,-3
COc1ccccc1NS(=O)(=O)c1cccc(C(=O)NCc2ccncc2)c1,0,0,-2,-1,0,-2
Nc1c(Cl)ncnc1N/N=C/c1cccnc1,-1,5.0*,0,-1,-4,1
COC(=O)c1ccc2nc(C3CCCCC3)c(Cc3ccccc3)n2c1,3,.,1,0,-2,5.9*
O=C(Nc1ccc(Cl)c(Cl)c1)Nc1ccccc1O,10,2,1,0,7,5
CC(NC(=O)Cn1cc(Br)c([N+](=O)[O-])n1)c1ccccc1 (stereo not drawn),-2,4.3*,0,-1,0,1
CCN1C(=S)SC(=O)C1=C1C=C(C)OC(C)=C1,2,1,0,-1,1,0
COCC1COS(=O)(=O)NC1(C)C (stereo not drawn),1,1,1,-1,-1,0
O=C(Nc1ccccc1)n1ccc(-c2ccc(-n3ccnc3)cc2)n1,12*,.,2,-1,1,1
CCOC(=O)CSc1ccc(-c2nc3ccccc3[nH]2)cn1,5,2,-1,-1,0,-1
COc1cccc(-c2cnc3c(NC=O)cc(-c4ccccc4)cn23)c1,3,.,-3,0,4,-2
COc1cccc(-c2csc(NC(C)=O)n2)c1,11*,1,1,-1,7,0
O=C(Nc1nccs1)c1ccc(Br)cc1,9,3,1,0,6,5
O=C(/C=C/c1ccc(F)cc1)NCCC1=CCCCC1,9,0,1,-1,1,2
CN(Cc1nccn1C)C(=O)c1ccc2nc(Cc3ccccc3F)oc2c1,13*,2,1,-1,4,3
Cc1cc(NC(=O)CCC(=O)N(CC(=O)NCC2CCCO2)c2ccc(F)c(Cl)c2)no1 (stereo not drawn),-1,4.2*,0,-1,-1,-2
Cc1ccc(S(=O)(=O)N2C[C@]3(O)C[C@@H]4C(=O)N(c5ccccc5)C(=O)[C@@H]4C[C@]3(OC(=O)NCC3CCCCC3)C2)cc1,5,1,3,0,-1,1
Cc1ccccc1NC(=O)COc1ccc(Br)cc1CNCCCO,0,5.2*,0,0,6,2
COc1ccc(OCC(=O)C2CC2)c(C#N)c1,2,7.2*,0,0,-1,2
Nc1ccc(S(N)(=O)=O)cc1,-1,2,-1,-2,-4,-2
CN=c1scc(C)n1/N=C/c1ccc2c(c1)OCO2,11*,-1,5.6*,0,5,9.6*
COCCNC(=O)C1CC2Cn3c(nc4ccccc43)C2N1C (stereo not drawn),0,1,0,-1,1,1
COc1ccccc1N1CCN(Cc2ccsc2)CC1,0,1,1,1.1*,1,1

# High-throughput results as filed in PubChem.
